Rows were chosen to be rich in hits. Some 1.1% of all compounds tested hit in one or more screens of this group.
SRC1 inh = inhibits human SRC1 coactivator; Q15788; HEK293 GAL4-SRC1 luciferase reporter, luminescence; inhibition, % at 3.6 µM; actives 0.12% (n = 360,000); AID 588354;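 active = inhibition above the campaign mean plus 3 SD, with each screening campaign given its own cutoff, cut at about 60% in these data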
NCOA2 inhibitor = human SRC2 (NCOA2) inhibition; HEK293 GAL4-SRC2 luciferase reporter, luminescence; Q15596; actives 0.17% (n = 370,000); AID 651957; inhibition, % at 9 µM;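 active = inhibition above the mean inhibition of all tested compounds plus 3 SD, set per campaign, cut at about 52% in these data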
NCOA3 inh = inhibits human SRC3 coactivator | Q9Y6Q9 | HEK293 GAL4-SRC3 luciferase reporter, luminescence | inhibition, % at 3.6 µM | actives 0.17% (n = 360,000) | AID 588352;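 active = inhibition above a per-campaign cutoff, the mean of all compounds plus 3 SD, cut at about 60% in these data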;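 note: higher means less SRC3-driven luciferase light from the GAL4 reporter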
NR2F2 inh = NR2F2 (human) inhibition, primary screen; P24468; HEK293T NGFI-A luciferase reporter, luminescence; inhibition, % at 8.6 µM; actives 0.7% (n = 370,000); AID 686940;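 active = inhibition above a per-plate cutoff, mean inhibition of test wells between control levels plus 3 SD, cut at about 38% in these data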;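 note: cells cotransfected with COUP-TFII expression vector driving the NGFI-A reporter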
LRH-1 inv ag = inverse agonists of human LRH-1 (NR5A2); HEK293T StAR-luciferase reporter, LRH-1 transfected, 24 h; AID 602396; actives 0.13% (n = 360,000); O00482; inhibition, % at 3.6 µM;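 active = inhibition above the mean inhibition of all tested compounds plus 3 SD, cut at about 73% in these data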
Target sequence (O00482 whole entry, looked up): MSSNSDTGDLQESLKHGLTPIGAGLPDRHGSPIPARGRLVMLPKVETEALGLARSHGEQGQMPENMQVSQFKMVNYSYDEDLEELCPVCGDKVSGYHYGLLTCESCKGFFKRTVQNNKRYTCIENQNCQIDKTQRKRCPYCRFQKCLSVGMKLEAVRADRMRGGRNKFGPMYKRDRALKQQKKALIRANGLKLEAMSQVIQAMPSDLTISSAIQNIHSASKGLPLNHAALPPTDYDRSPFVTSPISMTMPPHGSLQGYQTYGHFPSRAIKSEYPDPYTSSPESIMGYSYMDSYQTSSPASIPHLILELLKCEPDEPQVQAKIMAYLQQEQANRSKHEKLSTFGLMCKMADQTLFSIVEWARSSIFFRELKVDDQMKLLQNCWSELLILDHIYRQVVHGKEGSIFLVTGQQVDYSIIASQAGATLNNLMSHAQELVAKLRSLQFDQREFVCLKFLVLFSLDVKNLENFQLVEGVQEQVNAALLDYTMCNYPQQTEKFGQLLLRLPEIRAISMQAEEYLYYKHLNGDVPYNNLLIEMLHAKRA
GalR3 antag = blocks the human galanin receptor 3; AID 651719; inhibition, % at 3 µM; actives 0.44% (n = 360,000); HEK293 GalR3-CNG cAMP membrane potential fluorescence; galR3 body fused to GalR1 C-terminus;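 active = inhibition above the screen-wide average plus 3 SD, cut at about 13% in these data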;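 note: forskolin and galanin both at EC90 stimulate the cells; cAMP rise reported by CNG channel membrane potential dye signal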
A number is an active result; - = inactive; . = no result shown.

SMILES	SRC1 inh	NCOA2 inhibitor	NCOA3 inh	NR2F2 inh	LRH-1 inv ag	GalR3 antag
Cc1cccc(NC(=O)CN2C(=O)NC(C)(c3ccc4c(c3)OCO4)C2=O)c1 (stereo not drawn)	-	-	-	-	-	-
CC(C)[C@H](NC(=O)c1ccc(Cl)c(Cl)c1)C(=O)N1CCC[C@H]1C(=O)NCc1ccccc1	.	-	.	-	.	-
CCOC(=O)Cn1c(CN2CC(C)OC(C)C2)nc2c1c(=O)n(C)c(=O)n2C (stereo not drawn)	-	-	-	-	-	.
Clc1ccc(-c2csc(=Nc3cccnc3)n2CCCn2ccnc2)cc1Cl	-	56.6	-	-	-	-
COC1=C(C)C(=O)C2=C(C1=O)C1C3CC4=C(C(=O)C(OC)=C(C)C4=O)C(CNC(=O)C(C)=O)N3C(C#N)C(C2)N1C (stereo not drawn)	83.9	62.7	84.9	51.6	96.0	-
CN1OC[C@@H]2CN[C@H](c3ccc(-c4cc5ccccc5o4)cc3)C[C@@H]21	86.8	.	87.2	.	90.5	.
O=C(CCCN1C(=O)/C(=C/c2ccccc2Cl)SC1=S)NNC(=O)c1ccncc1	-	57.9	-	-	-	-
O=C(N/N=C/c1c(O)ccc2ccccc12)c1ccc(Br)o1	-	-	-	-	-	-
COCCN(CCOC)S(=O)(=O)c1ccc(C(=O)Nc2ccc([N+](=O)[O-])cc2OC)cc1	-	-	-	-	-	-
Cc1ccccc1Nc1c(-c2ccc(N3CCOCC3)cc2)nc2cnccn12	-	-	-	-	-	-
COc1cc2ccccc2ccc1=NO	-	54.1	-	-	-	-
Cc1nnsc1C(=O)NC1CCCc2c1cnn2-c1cc(F)cc(F)c1 (stereo not drawn)	-	-	-	-	-	-
COc1ccc(-c2cnc3c(NC=O)cc(-c4ccccc4OC)cn23)cc1OC	-	-	-	-	-	34
CN(C)c1ncnc2c1nnn2C1OC(CO)C(O)C1O (stereo not drawn)	63.7	-	68.8	-	97.7	-
COc1ccc(-n2c(C)c(C(C)=O)c3cc(OC(C)=O)ccc32)cc1	62	-	-	-	-	-
O=c1ccc2ccccc2c2ccccc12	64	70	75	-	93	-
O=c1cc[nH]c2ccc(Cl)cc12	-	-	-	-	-	-
CCCCC(=O)NC(c1ccc(OC)cc1)c1ccc2cccnc2c1O (stereo not drawn)	-	-	-	-	102.6	-
Cc1cc(NC(=O)c2ccccc2)c(Cl)cc1N	-	65.7	-	-	-	-
CCc1ccc(-c2cc(C)no2)cc1S(=O)(=O)NCc1ccccc1OC	-	-	-	-	-	-
Cc1ccccc1N(C)C(=O)CN1CCN(c2nc(-c3ccccc3)cs2)CC1	.	-	.	-	.	.
C=CCn1c(O)c(N=NC(=S)Nc2ccccc2F)c2ccccc21	-	-	-	-	-	-
CC(C)(C)OC(=O)NCCCCCNC(=O)c1nc[nH]c1C(=O)NCc1ccc(CNC(=O)OC(C)(C)C)cc1	-	-	-	72.2	-	-
C#Cc1ccc([C@@H]2C=C(C(=O)N3CCN(Cc4ccccc4)CC3)O[C@H](OCCCCO)C2)cc1	-	.	-	.	89.3	.
COc1ccc(-c2n(CC(=O)OC3CC(C)CCC3C(C)C)c3ccccc3[n+]2C)cc1 (stereo not drawn)	-	-	69.8	-	-	-
SMILES	SRC1 inh	NCOA2 inhibitor	NCOA3 inh	NR2F2 inh	LRH-1 inv ag	GalR3 antag
CC1=NNC(=O)/C1=C\c1cn(-c2ccccc2)nc1-c1ccc(Cl)cc1	-	-	-	-	-	21.4
Cn1cc(C(=O)N/N=C/c2c(O)ccc3ccccc23)ccc1=O	-	-	62	-	-	-
O=C(CCl)N(Cc1ccccc1)c1ccccc1	-	-	-	-	-	-
Nc1ccc(C(=O)c2cccs2)cn1	-	-	-	-	-	-
COc1ccc(/C=C/C(=O)Nc2ccc(C(C)=O)cc2)cc1S(=O)(=O)N1CCOCC1	-	-	-	-	-	-
CC(C)(C)OC(=O)NCc1ccc(CNC(=O)c2nc[nH]c2C(=O)NCc2ccc(CNC(=O)OC(C)(C)C)cc2)cc1	-	-	-	46.5	-	-
COc1cc(C=O)ccc1OCCCOc1ccccc1[N+](=O)[O-]	-	-	-	-	-	-
Nn1c(SCC(=O)N2CCCCCC2)nnc1-c1ccncc1	-	-	-	-	-	-
Cc1cc(C(=O)Nc2ccccc2)c(C)o1	-	-	-	-	-	-
Cc1nc2ccccc2n1CCOc1ccc([N+](=O)[O-])cc1	-	-	-	-	-	-
COCc1ccc(C(=O)Nc2cccc(S(=O)(=O)N(C)c3ccccc3)c2)cc1	-	-	-	-	-	-
CCN(c1ccccc1)S(=O)(=O)c1cc(C(=O)Nc2ccccc2Cl)ccc1F	-	-	-	-	-	-
CCc1ccccc1NC(=S)N(CCN1CCOCC1)C1CCN(C(C)=O)CC1	-	-	-	-	-	-
S=C(NN=Cc1ccc2c(c1)OCO2)NN=Cc1ccc2c(c1)OCO2	-	-	-	-	-	-
O=c1c(Br)ccc(Br)cc1Br	-	57.7	-	52.9	-	-
O=C(CCCN1C(=O)/C(=C/c2ccccc2Cl)SC1=S)N1CCCC1	-	-	-	-	-	-
O=C(Cc1ccc(Cl)cc1)c1c[nH]c(C(=O)NCc2cccnc2)c1	-	88	-	-	-	-
CCn1c(SCC(=O)Nc2nc(-c3ccc(C)cc3)cs2)nnc1-c1ccccc1O	-	-	-	48	-	-
Cc1cccc(N(Cc2ccccc2)C(=O)CCl)c1	-	60.0	-	-	-	-
COc1ccccc1CNC(=O)[C@H](C)NC(=O)[C@@H]1Cc2ccccc2CN1	-	-	-	-	-	-
CN(c1ccccc1)S(=O)(=O)c1ccc(NC(=O)c2nc(S(C)(=O)=O)ncc2Cl)cc1	-	56	-	-	-	-
CC(=O)N(C)C1=C(N2CCOCC2)C(=O)c2ccccc2C1=O	85	.	87	.	100	.
Cc1cc(C(=O)Nc2ccc(CC(=O)O)cc2)c(C)o1	-	55	-	-	-	-
CCOC(=O)c1ccc(-c2ccc(N3C(c4cccc(OC)c4)=Cc4ccc(F)cc4C3CC(C)=O)cc2)cc1F (stereo not drawn)	.	60	.	-	-	-
COc1ccc(C(=O)c2ccc(CC(=O)O)s2)cc1	-	52.3	-	-	-	-

High-throughput results (PubChem BioAssay)
